NR3A LBD binder: modulates the human NR3A ligand-binding domain; 340,000 tested, 2.5% active; NR3A LBD differential scanning fluorimetry, Tm shift; 0% = protein alone, 100% = glycine-bound protein; Tm shift relative to glycine control, % at 25 µM;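 active = melting temperature shift of at least 10% of the positive control shift, at one fixed dose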
Mdm2 MdmX PPI: inhibitors of human Mdm2/MdmX interaction | O15151+Q00987 | SaOS-2 split-luciferase Mdm2/MdmX complementation, luminescence | inhibition, % at 8 µM | 330,000 tested, 3% active;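 active = inhibition of at least 50% at 8 µM in the primary screen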
Target sequence (O15151 whole entry, looked up): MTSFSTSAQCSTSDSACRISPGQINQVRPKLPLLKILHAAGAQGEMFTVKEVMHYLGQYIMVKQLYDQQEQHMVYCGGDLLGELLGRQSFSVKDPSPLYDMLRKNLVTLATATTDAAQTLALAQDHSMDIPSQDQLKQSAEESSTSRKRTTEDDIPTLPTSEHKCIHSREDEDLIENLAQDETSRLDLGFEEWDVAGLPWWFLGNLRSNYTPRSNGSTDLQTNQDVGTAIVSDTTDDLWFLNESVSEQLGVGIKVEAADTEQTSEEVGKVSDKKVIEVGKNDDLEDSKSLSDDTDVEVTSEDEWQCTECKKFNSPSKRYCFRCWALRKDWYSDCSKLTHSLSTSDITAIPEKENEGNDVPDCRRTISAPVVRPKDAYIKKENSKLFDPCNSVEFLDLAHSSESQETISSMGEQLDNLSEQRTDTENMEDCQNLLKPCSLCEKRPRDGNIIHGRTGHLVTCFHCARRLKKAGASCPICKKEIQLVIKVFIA
Target sequence (Q00987 whole entry, looked up): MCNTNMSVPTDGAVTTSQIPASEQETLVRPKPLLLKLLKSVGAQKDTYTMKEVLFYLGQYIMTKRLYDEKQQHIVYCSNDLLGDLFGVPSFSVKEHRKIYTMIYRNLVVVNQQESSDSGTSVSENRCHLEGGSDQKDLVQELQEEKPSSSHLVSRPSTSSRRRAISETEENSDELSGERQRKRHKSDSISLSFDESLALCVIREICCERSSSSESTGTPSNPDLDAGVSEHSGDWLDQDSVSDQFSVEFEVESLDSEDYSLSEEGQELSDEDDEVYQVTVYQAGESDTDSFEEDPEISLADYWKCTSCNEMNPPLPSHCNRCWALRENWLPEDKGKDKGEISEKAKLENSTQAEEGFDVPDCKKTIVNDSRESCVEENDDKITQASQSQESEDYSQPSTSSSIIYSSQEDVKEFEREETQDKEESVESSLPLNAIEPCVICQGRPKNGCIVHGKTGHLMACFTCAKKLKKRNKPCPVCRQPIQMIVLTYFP
CSC inhib: cancer stem cell inhibition | cancer stem cell-like cells viability, luminescence | inhibition, % at 7.5 µM | 300,000 tested, 1.1% active | AID 2717; in the data active = inhibition above about 75%; inconclusive = no clear call, values can overlap the other calls; tested in HMLE shEcad cells
MPTP inh: inhibitors of mitochondrial permeability transition pore | inhibition, % at 10 µM | isolated mouse mitochondria, Ca2+ swelling absorbance, 30 min | AID 602449 | 360,000 tested, 1.4% active;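 active = inhibition of 50% or more, scaled per plate between neutral and stimulator controls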
Gli-Sufu block: blocks Gli-Sufu signaling in a luciferase reporter. Sufu-KO-LIGHT fibroblasts, Gli luciferase reporter luminescence. inhibition, % at 5 µM. 340,000 tested, 0.74% active. AID 588413;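 active = inhibition above about 55%, limit read from the data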
Beta cell apopt: blocks beta cell apoptosis; INS-1E cytokine-induced death, ATP luminescence, 48 h; percent of positive-control rescue, neutral wells zero; protection from apoptosis, % (concentration not given with the values); 300,000 tested, 0.8% active; AID 435005;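 active = Every replicate reaches about 75%, or at least half do and their mean reaches it too, limit read from the data; inconclusive = At least half of replicates reach the limit but their mean does not; inactive = Under half of replicates reach the limit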;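 also: higher means more ATP so stronger rescue from cytokine killing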
Mdm2 MdmX conf: confirmation of human Mdm2/MdmX interaction inhibitors | shares compounds with Mdm2 MdmX PPI | Mdm2-MdmX binding, luminescent assay | inhibition, % at 8 µM | 10,000 tested, 55% active | AID 489028; in the data active = inhibition above about 40%
Full FLuc ctr: full-length luciferase inhibition in Mdm2/MdmX counter-screen; shares compounds with Mdm2 MdmX PPI; SaOS-2 full-length luciferase counterscreen, luminescence; inhibition, % at 8 µM; 6,200 tested, 77% active;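 active = mean inhibition at 8 µM reaching about 37%, which flags the compound as non-specific, limit read from the data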;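 also: p53-null SaOS-2 cells with luciferase driven by a doxycycline-inducible promoter; compound on cells about two nights before reading with doxycycline added after day one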
A number is an active result; 0 = inactive; ? = inconclusive; - = no result given. The list is not random: actives were taken first. Their share in the collection is about 6.6%.

SMILES	NR3A LBD binder	Mdm2 MdmX PPI	CSC inhib	MPTP inh	Gli-Sufu block	Beta cell apopt	Mdm2 MdmX conf	Full FLuc ctr
N#Cc1ccsc1NC(=O)COC(=O)c1ccc(NC(N)=O)cc1	0	0	0	0	0	0	-	-
O=C1N[C@@H](Cc2c[nH]c3ccccc23)COC(=O)[C@@H](Cc2ccc(F)cc2)C/C=C\C[C@H]1CC(=O)N(CCO)Cc1ccccc1	0	51	0	0	0	0	0	-
CCOc1ccc(NC(=O)c2cc(Cl)nc3ccccc23)cc1	0	50.6	0	0	0	0	0	62.2
[O-]/[N+](=C/c1ccccc1)c1ccccc1	0	0	0	0	0	0	-	-
COc1ccc(-c2cc(C)no2)cc1S(=O)(=O)NCc1ccc(OC(C)C)cc1	0	0	0	0	0	0	-	-
CC(C)(C)NCC(O)COc1c(F)cc(Br)cc1F (centres undefined)	0	0	-	0	0	0	-	-
O=C(NCCCn1ccnc1)C(Cc1ccc([N+](=O)[O-])cc1)N1C(=O)c2ccccc2C1=O (centres undefined)	0	0	0	0	0	0	-	-
CCC(=O)NC(NC(=S)Nc1cccc2cccnc12)C(Cl)(Cl)Cl (centres undefined)	0	0	0	0	0	0	-	-
C=CC(=O)Nc1ccc(CN2C(=O)N(c3c(Cl)c(OC)cc(OC)c3Cl)Cc3cnc(NCCCCN(CC)CC)nc32)cc1	0	71	-	0	0	0	45	55
O=C(OCc1cn([C@H]2CN(C(=O)C3CCCCC3)[C@@H](c3ccc(Cl)cc3)C[C@@H]2O)nn1)c1ccccc1	-	-	-	0	-	-	-	-
CCCCN(C)CCNC(=S)Nc1ccc2nc(N3CCN(CC)CC3)cc(C)c2c1	0	73.9	0	0	0	0	0	51.0
CN(C)CCCNc1nc2cc(-c3cnn(C)c3)sc2c(=O)n1C	-	-	-	0	-	-	-	-
Cc1c(C(=O)Nc2cccc(Cl)c2)oc2ccc(S(=O)(=O)N3CCC4(CC3)OCCO4)cc12	0	61	0	0	0	0	67	0
O=C(Nc1cccc(-c2nc3ccccc3[nH]2)c1)c1cccc(NC(=O)c2ccco2)c1	20	100	99	0	0	0	0	56
Cc1ccc(C)c(NC(=O)/C(C#N)=C/c2cn(CC(=O)NCc3ccco3)c3ccccc23)c1	0	91.6	82.0	0	0	95.5	77.8	89.2
O=C(Nc1ccc2ccccc2c1)c1ccccc1Cl	-	-	-	0	-	-	-	-
CCNC(=S)Nc1cc(C)ccn1	0	0	0	0	0	0	-	-
COc1cccc(S(=O)(=O)NCc2ccc(C(=O)Nc3ccc(Cl)cc3)cc2)c1	0	0	?	0	0	0	-	-
COc1ccc(C(NC(=O)c2c(F)c(F)c(F)c(F)c2F)c2ccccc2)cc1 (centres undefined)	0	77	0	0	0	0	0	-
O=C(CC1C[C@H](C(=O)N2CCOCC2)[C@@]2(CCC3CCCC3)c3[nH]c4ccccc4c3CCN2C1=O)NCCN1CCOCC1 (some centres undefined)	0	0	-	0	0	0	-	-
Brc1ccc(C2=Nn3c(nnc3-c3n[nH]c4c3CCC4)SC2)cc1	0	80	0	0	0	0	80	73
CC(=O)Nc1cccc(NC(=O)CSc2nc(C3CC3)nc3ccccc23)c1	0	72	-	0	0	0	58	44
CCOC(=O)c1ccc(NC(=O)c2c(N)n(Cc3ccccc3)c(=O)[nH]c2=O)cc1	0	96	0	0	0	0	0	-
CN(C)CCCN(C(=O)/C=C/c1cccs1)c1nc2ccc(F)cc2s1	0	59	0	0	0	0	0	63
COc1cccc(-c2sc3cc(OC)c(OC)cc3c2-c2ccc(OCCN3CCCCC3)cc2)c1	0	78	-	0	0	-	0	-
SMILES	NR3A LBD binder	Mdm2 MdmX PPI	CSC inhib	MPTP inh	Gli-Sufu block	Beta cell apopt	Mdm2 MdmX conf	Full FLuc ctr
COc1ccc(CCNC(=O)c2cc3c(=O)n4cccc(C)c4nc3n(Cc3ccco3)c2=N)cc1OC	0	100	0	0	0	105	96	0
CCCCn1nc(C(=O)Nc2c(C)n(C)n(-c3ccccc3)c2=O)c2ccccc2c1=O	0	0	-	0	0	0	-	-
O=[N+]([O-])c1ccc(O)c(Nc2ncnc3ccccc23)c1	0	60.2	0	0	0	0	0	-
COc1ccc(NC(=O)COc2cc(C)cc(C)c2)cc1S(=O)(=O)N1CCCCC1	24	62	0	0	0	0	75	51
NCCCC[C@H]1CN=C(N)N1CC1CCCCC1	0	0	0	0	0	0	-	-
Cc1cccc(CS(=O)(=O)c2ncc(Cl)c(C(=O)NCc3ccc4c(c3)OCO4)n2)c1	0	60	0	0	0	0	64	0
CCCCNC(=O)C1(C)CCC(=O)N1c1cc(C(C)(C)C)nn1C (centres undefined)	-	-	-	0	-	-	-	-
Oc1ccc(Br)cc1-c1ccnn1-c1ccccc1	0	64.0	0	0	0	0	57.2	50.3
CN(C)S(=O)(=O)n1cnc([C@@H]2[C@@H]3C(=O)OC[C@@H]3C[C@]23N=CN(Cc2ccccc2)C3=O)c1	0	0	0	0	0	0	-	-
CCN(CC)CCn1c(SCC(=O)Nc2cccc(OC)c2)nc2c(sc3ccccc32)c1=O	0	51	0	0	0	0	0	-
C=CCOc1ccc(/C=C/C(=O)Nc2ccc(C(=O)NC)cc2)cc1	24.5	75.4	0	0	0	0	0	-
CN(C)c1ccc2c(c1)OC(N)=C(C#N)C2c1cccc(F)c1 (centres undefined)	0	65	-	0	0	0	62	97
CC(=O)Nc1ccc(C(=O)NN2C(=O)c3ccccc3C2=O)cc1	0	0	0	0	0	0	-	-
O=C(CN1C(=O)NC2(CCCC2)C1=O)N1CCN(Cc2ccccc2)CC1	0	0	0	0	0	0	-	-
O=C(CCCCCNC(=O)N1CCn2c1nc1ccccc12)N[C@H](Cc1ccccc1)C(=O)O	0	0	0	0	0	-	-	-
Cc1nc(Sc2nnnn2C)c2c3c(sc2n1)CCC3	0	97	0	0	0	0	93	63
NC(=O)C1CCN(C(=O)CCC(=O)c2cccs2)CC1	0	0	-	0	0	0	-	-
Cc1nc2ccccc2n1C(C)c1nc2ccccc2n1CC(=O)c1ccc(OC(F)(F)F)cc1 (centres undefined)	-	-	-	0	-	-	-	-
Cc1ccc(C)c(-c2nnc(NC(=O)Cc3ccc(F)cc3)o2)c1	0	52	0	0	0	0	0	-
O=C(Nc1cccc(-c2csc(Nc3ccc(Cl)cc3)n2)c1)c1cccc(C(F)(F)F)c1	26.3	58.4	0	0	0	0	0	-
O=C(COC(=O)CC1Sc2ccccc2NC1=O)NCc1ccccc1 (centres undefined)	0	0	0	0	-	-	-	-
COc1ccc(COC(=O)C2=C(C)NC(=O)NC2c2ccccc2)cc1 (centres undefined)	0	0	0	0	0	0	-	-
CCN(CC)CCN(C(=O)/C=C/c1cccs1)c1nc2ccc(F)cc2s1	0	52	0	0	0	0	0	-

Assay outcomes deposited in PubChem by several laboratories.
